CHX counter: affects cycloheximide protein synthesis inhibition readout, counter-screen | cell reporter, cycloheximide protein synthesis inhibition counterscreen | max response, % | 12% of 300,000 active; in the data active means max response mostly above about 13%, no sharp cut-off; inactive means mostly below about 14%; further: read at 38.3 µM for the half of the compounds with a filed dose; 0% is about no effect
HCMV inh: inhibitors of human cytomegalovirus. HFF cells, HCMV-luciferase reporter, 72 h; stronger effect = lower value. activity change, negative = inhibition, % at 57.5 µM. 4.5% of 410,000 active; in the data active means activity change below about -60%; inconclusive means no clear call, values can overlap the other calls; inactive means above about -39%; further: on the % scale 0 is the no-effect control and ±100 the full control effect
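Two compound doses tested in HFFs infected with HCMV-luciferase, MOI 1 PFU/cell, 72 h at 37C. Lysate luminescence read with OneGlo; data normalized against buffer-only and 10uM Salinomycin inhibitor controls.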
Shiga toxin inh: Shiga toxin inhibition. Vero cells, Shiga toxin protein synthesis inhibition reporter. inhibition, % at 38.7 µM. 9.2% of 290,000 active; in the data active means inhibition mostly above about 28%, no sharp cut-off; inactive means mostly below about 43%; further: 0% is about no effect
Pf growth 96h: inhibits malaria parasite growth, 96 h; P. falciparum luciferase reporter growth, 96 h; Potency, µM (top dose mostly 28.7 µM), for the others: top-dose activity change, negative = inhibition, most hits filed as inhibitors; 6.9% of 320,000 active; AID 504834; further: potency means the concentration at half of the fitted maximal effect; on the % scale 0 is the no-effect control and ±100 the full control effect
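Infected RBCs, 2% Hct / 0.05% parasitemia final; luciferase-reporter P. falciparum; cpd 96 h, 37 C, 5% CO2; luciferase detection reagent; luminescence.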
Pf growth 48h: P. falciparum growth inhibition at 48 hours (one generation). Potency, µM (doses to about 28.7 µM), for inactives: top-dose activity change, negative = inhibition, actives largely listed as inhibitors. 5.9% of 310,000 active. P. falciparum luciferase growth in erythrocytes, 48 h; further: potency means the concentration at half of the fitted maximal effect; on the % scale 0 is the no-effect control and ±100 the full control effect
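Erythrocytes infected with P. falciparum carrying an integrated firefly luciferase reporter (2% hematocrit, 0.1% parasitemia final) were exposed to compounds in RPMI 1640 with 0.5% Albumax at 37 C, 5% CO2. Growth inhibition was scored as reduced luminescence.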
* hit, by the source's call; i = inactive; ? = inconclusive; nt = not tested or not shown; [ ] = remark or other dose. A selection: hits, their analogues and other compounds. The true share with any hit is near 20%. Unless noted, the call rests on the fitted dose curve; in most records, active means well fitted inhibition curve with a large enough effect; inconclusive means small, poorly fitted or top-dose-only effect, or another doubt; inactive means no such curve, though single readings can be large or run the other way.

SMILES	CHX counter	HCMV inh	Shiga toxin inh	Pf growth 96h	Pf growth 48h
CCn1cc(C(=O)Nc2ccc(OC)c(S(=O)(=O)N3CCCCC3)c2)c(=O)c2ccc(C)nc21	-3	29	-9	37%	3%
Cc1cc2nc(-c3cccc(NC(=O)c4ccc(Br)o4)c3)oc2cc1C	41*	-6	80	nt	44%
Cc1ccc(O)c(C(=O)c2cc(C(=O)NCCc3ccccc3)c(=O)n(CCc3ccccc3)c2)c1	-2	-8	-6	1.5µM*	1.9µM*
COc1ccc2[nH]c3c(NCCCN4CCCC4=O)ncnc3c2c1	5	156	38	5%	1%
O=C(C1=C[C@@H](c2coc3ccccc3c2=O)C[C@@H](OCc2ccc(CO)cc2)O1)N1CCN(Cc2ccccc2)CC1	-2	nt	18	?	?
Fc1ccc(-n2nnc(-c3cnc4ccccc4c3)n2)cc1	46*	52	62*	1%	4%
CCCCNC(=O)CSc1nc2ccc(C)cc2[nH]1	5	13	-10	33%	7%
O=C(C1CCCN(S(=O)(=O)c2ccc(F)cc2)C1)N1CCCCCC1 (stereo unspecified)	-4	-13	-7	53%	-2%
N#Cc1cnn2c(C(F)(F)F)cc(-c3ccccc3)nc12	-3	-35	-24	236%	10µM*
Cc1cccc(N(Cc2cc(=O)[nH]c3ccccc23)C(=O)C(C)C)c1	-2	8	-12	-20%	?
CC(C)c1nnc(NC(=O)COc2ccccc2[N+](=O)[O-])s1	20*	?	96*	106%	97%
CN(C)CCN(C)C1CN(CCc2ccccc2)S(=O)(=O)C1 (stereo unspecified)	nt	27	nt	nt	nt
CCCCNC(=O)CCC(=O)Nc1ccc2nc(N3CCCCC3)cc(C)c2c1	31*	4	63*	?	21%
O=C(Nc1ccc2nc(SCC(=O)N3CCc4ccccc43)sc2c1)c1cccc(Cl)c1	nt	37	nt	nt	nt
O=C(NCc1ccco1)c1ccc(Cn2c(=O)c3sccc3n(Cc3cccc(F)c3)c2=O)cc1	26*	-61*	22	2.6µM*	nt
CNS(=O)(=O)c1ccc(CNC[C@H]2O[C@@H](n3cc(C)c(=O)[nH]c3=O)C[C@@H]2O)cc1	nt	15	nt	nt	nt
CCOC(=O)c1c(C)[nH]c(C)c1S(=O)(=O)N(C)CC(=O)Nc1ccccc1OC	0	-11	4	?	10µM*
Cc1ccc(-c2nc(C=Nc3ccccc3)c(O)o2)cc1	51*	-9	85*	72%	46%
COc1ccc(C2CC(c3cccs3)=NN2C(=O)c2ccc(Br)o2)cc1 (stereo unspecified)	18	?	20	?	1.7µM*
Cc1sc2nc3n(c(=O)c2c1C)Cc1ccccc1-3	34*	nt	77*	-5%	63%
CCCSc1nnc(NC(=O)c2sc3nc(-c4cccs4)ccc3c2N)s1	28*	50	17	-51%	?
CCCC(=O)N(Cc1cc(=O)[nH]c2ccccc12)c1ccc(OC)cc1	-4	69	4	?	-21%
O=C1C=CC2(O[C@H](c3ccccc3)[C@@H](c3ccccc3)O2)[C@H](Sc2ccccc2O)C1	nt	-100*	nt	nt	nt
COc1ccc2cc(C(=O)C3CCCN(Cc4cnc(N5CCOCC5)s4)C3)ccc2c1 (stereo unspecified)	-3	-65*	12	2%	?
COc1cc2cc(CN(Cc3cccs3)C(=S)Nc3ccccc3)c(=O)[nH]c2cc1OC	-1	-15	-10	-1%	12µM*
SMILES	CHX counter	HCMV inh	Shiga toxin inh	Pf growth 96h	Pf growth 48h
O=C(Nc1ccc2c(c1)Cc1ccccc1-2)c1cccnc1	36*	29	89*	63%	43%
Cc1ccc(-c2nn3c(C)nnc3s2)cc1NC(=O)c1ccc(-c2cccc(Cl)c2)o1	0	?	-7	?	nt
COc1ccc(NC(=O)CCc2c(C)nc3nc(CNC(=O)OC(C)(C)C)nn3c2C)cc1OC	nt	1	nt	nt	nt
Cc1nc2nc(CNC(=O)c3cccc(F)c3)nn2c(C)c1CCC(=O)Nc1ccc(F)cc1	nt	-10	nt	nt	nt
OC(c1ccccc1)c1nc(-c2cc(F)cc(F)c2)cs1 (stereo unspecified)	nt	3	nt	nt	nt
CCSc1nnc(NC(=O)c2cc(C)oc2C)s1	38*	66	59*	31%	133%
COc1ccc(S(=O)(=O)N2CCCCCC2)cc1C(=O)NCc1ccccc1Cl	nt	-27	nt	8.3µM*	5.9µM*
COc1cccc(CC2(CO)CCCN(Cc3cn[nH]c3C3CCCCC3)C2)c1 (stereo unspecified)	-1	33	-8	?	?
COc1cccc(CN(C)C(=O)COc2ccc(C(=O)c3ccc(Cl)cc3)cc2)c1OC	-3	-37	13	?	?
CC(C)(C)OC(=O)N1CCC(C(=O)N2CCC[C@H]2C(=O)O)CC1	9.6*	62	60*	33%	9%
CC(OC(=O)C1=COCCO1)C(=O)c1ccc(C(C)(C)C)cc1 (stereo unspecified)	nt	-7	nt	30%	?
COc1cc(C2c3c(-c4cc(C)ccc4O)n[nH]c3C(=O)N2CCCO)ccc1OCCC(C)C (stereo unspecified)	nt	-27	nt	nt	nt
CC(NCc1ccc(-c2ccccc2)cc1)C(O)c1ccccc1 (stereo unspecified)	-8	-101*	-18	2.3µM*	2.9µM*
O=C(N/N=C\c1cccc(F)c1)c1ccc(-c2ccccc2)cc1	21*	-33	26	-26%	8%
COc1ccc(C(O)c2cc(OC)ccc2OP(=O)(N(C)C)N(C)C)cc1 (stereo unspecified)	-3	-14	-3	5.2µM*	10µM*
Cc1cccc(/C=C/C(=O)c2ccc(NC3=NCCCS3)cc2)c1	26*	-98*	24	34%	18%
CCN(CC)CCCNC(=O)/C=C/C(=O)O	-3	21	-15	3%	-2%
O=c1[nH]c(O)c(C=Nc2ccc(F)c(Cl)c2)c(=O)[nH]1	-4	?	-5	22%	21%
COc1cccc(CNC(=O)C(C)n2ccc3cc(S(=O)(=O)N4CCCC4)ccc32)c1 (stereo unspecified)	9	-4	-7	?	?
COc1cc(NC(=O)C2=C(C)Nc3nnnn3C2c2ccc(SC)cc2)c(OC)cc1Cl (stereo unspecified)	nt	24	nt	nt	nt
Cc1sc2ncnc(N3CCN(C(=O)c4ccco4)CC3)c2c1C	-3	-67*	-15	-12%	-22%
CCOC(=O)CN1C(=O)N[C@@H](c2cccc(C(F)(F)F)c2)[C@@H](C(=O)OC)[C@H]1C	nt	-14	nt	nt	nt
COc1ccc2cc(C(=O)C3CCCN(Cc4ccccn4)C3)ccc2c1 (stereo unspecified)	11	?	-1	-21%	9.3µM*
O=C1CCCC(=O)C1=Cc1c[nH]c2ccccc12	-1	58	-11	1%	nt
CSc1nc(-c2cccs2)c(C#N)c(=O)[nH]1	8.9*	13	26	26%	33%
